# For part of these data: Results with a measured potency or affinity are listed apart. Calls of active or inactive are those of the source.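 Rule for the calls, unless noted: active = calcium signal rise above buffer-control mean plus 5 SD in both duplicates, and also a hit in the primary screen; inactive = the rest.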
# How the values were obtained:
# [1] = test system: TRPC4 beta (transient receptor potential cation channel C4), mouse; assay: activators of mouse TRPC4 channel, confirmation, cell-based, Fluo4 calcium, HEK293 TRPC4beta/mu-opioid, duplicates, 10 µM (AID 2426;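 active = fluorescence ratio normalized to control raised more than 50% in primary screen plus both repeat runs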;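 for activation: percent rise of integrated ratio over buffer wells lacking compound which define 0%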); conditions: Fluo4 calcium fluorescence, at 10 µM; hits give high values
# [2] = test system: transient receptor potential cation channel C4 beta (TRPC4), mouse; assay: activators of mouse TRPC4 channel, confirmation, cell-based, second round, Fluo4, HEK293 TRPC4beta/mu-opioid, 1 µM (AID 2461;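 active = primary screen active and over 50% activation in each of two duplicate runs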); conditions: Fluo4 calcium fluorescence, at 1 µM; hits give high values
# [3] = test system: TRPC4 (transient receptor potential cation channel C4 beta), mouse; assay: positive allosteric modulators of mouse TRPC4, confirmation, cell-based, second round, Fluo-4, HEK293 TRPC4beta/mu-opioid, 1 µM (AID 2554;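 active = primary screen hit whose fluorescence ratio, in both repeats, exceeds the weak agonist control mean by 3 SD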); conditions: DAMGO EC20, Fluo-4 calcium flux, at 1 µM; hits give high values
# [4] = test system: TRPC4 beta (transient receptor potential cation channel C4), mouse; assay: positive allosteric modulators of mouse TRPC4, confirmation, cell-based, Fluo-4, HEK293 TRPC4beta/mu-opioid (AID 2555;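 active = primary screen hit whose calcium fluorescence ratio, in both repeats, exceeds the weak agonist control mean by 3 SD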); conditions: DAMGO EC20, Fluo-4 calcium flux, at 10 µM; hits give high values
# [5] = target: Short transient receptor potential channel 4 (Mus musculus) (UniProt Q9QUQ5); assay: inhibitors of mouse TRPC4 channel, confirmation, cell-based, Fluo4, HEK293 TRPC4beta/mu-opioid (AID 2636;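 active = calcium signal cut by more than 3 SD below the full-agonist control yet still positive, in both repeats and the earlier primary screen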); conditions: DAMGO, Fluo4 calcium flux, at 10 µM; hits give high values
# Sequence of Short transient receptor potential channel 4 (Mus musculus) (Q9QUQ5 whole entry, looked up): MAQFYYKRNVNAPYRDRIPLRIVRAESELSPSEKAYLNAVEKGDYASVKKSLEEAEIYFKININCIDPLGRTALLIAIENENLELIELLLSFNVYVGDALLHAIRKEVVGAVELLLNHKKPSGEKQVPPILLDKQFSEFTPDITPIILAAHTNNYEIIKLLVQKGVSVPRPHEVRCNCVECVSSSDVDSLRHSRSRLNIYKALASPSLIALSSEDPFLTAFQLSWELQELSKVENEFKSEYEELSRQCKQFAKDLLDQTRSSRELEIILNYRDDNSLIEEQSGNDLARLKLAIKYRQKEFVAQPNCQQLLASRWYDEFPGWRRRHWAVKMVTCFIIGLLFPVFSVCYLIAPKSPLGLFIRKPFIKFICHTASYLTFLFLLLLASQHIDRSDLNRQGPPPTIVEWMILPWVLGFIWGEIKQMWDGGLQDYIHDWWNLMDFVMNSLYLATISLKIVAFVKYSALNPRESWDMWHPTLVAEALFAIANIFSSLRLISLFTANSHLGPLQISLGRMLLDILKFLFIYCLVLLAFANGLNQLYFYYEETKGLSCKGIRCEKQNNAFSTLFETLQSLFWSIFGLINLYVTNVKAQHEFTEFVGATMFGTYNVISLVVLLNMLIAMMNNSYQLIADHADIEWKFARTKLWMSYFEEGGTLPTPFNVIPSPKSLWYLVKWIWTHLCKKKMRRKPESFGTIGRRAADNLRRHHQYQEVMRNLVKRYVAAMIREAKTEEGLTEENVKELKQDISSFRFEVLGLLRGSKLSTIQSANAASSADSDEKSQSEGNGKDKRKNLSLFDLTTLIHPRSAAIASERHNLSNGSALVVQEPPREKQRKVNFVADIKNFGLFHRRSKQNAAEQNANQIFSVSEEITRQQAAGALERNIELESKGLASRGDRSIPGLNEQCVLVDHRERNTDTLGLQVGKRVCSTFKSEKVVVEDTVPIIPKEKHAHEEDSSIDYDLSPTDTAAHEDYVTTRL
# [6] = target: Short transient receptor potential channel 4 (Mus musculus) (UniProt Q9QUQ5); assay: inhibitors of mouse TRPC4 channel, confirmation, cell-based, second round, Fluo4, HEK293 TRPC4beta/mu-opioid, 1 µM (AID 2637;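 active = calcium signal ratio cut to more than 3 SD under the fully stimulated control mean yet still positive, in both repeats and the primary screen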;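 for inhibition: percent of integrated ratio relative to wells lacking test compound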); conditions: Fluo4 calcium flux, DAMGO, at 1 µM; hits give high values
# [7] = target: Short transient receptor potential channel 4 (Mus musculus) (UniProt Q9QUQ5); assay: mouse TRPC4 channel activators, dose response, cell-based, HEK293 TRPC4/mu-opioid, Fluo-4 calcium (AID 434937;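 active = primary screen activator hit with a dose response curve and TRPC4 channel activation at any tested dose; inactive = no activation, no dose response, or not a primary hit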)
# [8] = target: Short transient receptor potential channel 4 (Mus musculus) (UniProt Q9QUQ5); assay: TRPC4 positive allosteric modulators, dose response, cell-based, HEK293 TRPC4/mu-opioid, Fluo-4 calcium, EC20 DAMGO (AID 434941;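 active = earlier screen potentiator hit that boosts the TRPC4 ion channel at some dose, with a dose response; inactive = no potentiation, no dose response, or not a prior hit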;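 note: calcium entry triggered by an EC20 dose of DAMGO at the co-expressed mu-opioid receptor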)
# [9] = target: Short transient receptor potential channel 6 (Mus musculus) (UniProt Q61143); assay: inhibition of mouse TRPC6 channel, confirmation, selectivity assay for TRPC4 inhibitor project, cell-based, HEK293, membrane potential dye, duplicate (AID 434948;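 active = active in primary screen and both duplicates, each dropping signal beyond three positive-control SD with fluorescence still positive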); conditions: HEK293 TRPC6, membrane potential dye fluorescence, at 10 µM, stimulated with maximal-effect acetylcholine; hits give high values
# Sequence of Short transient receptor potential channel 6 (Mus musculus) (Q61143 whole entry, looked up): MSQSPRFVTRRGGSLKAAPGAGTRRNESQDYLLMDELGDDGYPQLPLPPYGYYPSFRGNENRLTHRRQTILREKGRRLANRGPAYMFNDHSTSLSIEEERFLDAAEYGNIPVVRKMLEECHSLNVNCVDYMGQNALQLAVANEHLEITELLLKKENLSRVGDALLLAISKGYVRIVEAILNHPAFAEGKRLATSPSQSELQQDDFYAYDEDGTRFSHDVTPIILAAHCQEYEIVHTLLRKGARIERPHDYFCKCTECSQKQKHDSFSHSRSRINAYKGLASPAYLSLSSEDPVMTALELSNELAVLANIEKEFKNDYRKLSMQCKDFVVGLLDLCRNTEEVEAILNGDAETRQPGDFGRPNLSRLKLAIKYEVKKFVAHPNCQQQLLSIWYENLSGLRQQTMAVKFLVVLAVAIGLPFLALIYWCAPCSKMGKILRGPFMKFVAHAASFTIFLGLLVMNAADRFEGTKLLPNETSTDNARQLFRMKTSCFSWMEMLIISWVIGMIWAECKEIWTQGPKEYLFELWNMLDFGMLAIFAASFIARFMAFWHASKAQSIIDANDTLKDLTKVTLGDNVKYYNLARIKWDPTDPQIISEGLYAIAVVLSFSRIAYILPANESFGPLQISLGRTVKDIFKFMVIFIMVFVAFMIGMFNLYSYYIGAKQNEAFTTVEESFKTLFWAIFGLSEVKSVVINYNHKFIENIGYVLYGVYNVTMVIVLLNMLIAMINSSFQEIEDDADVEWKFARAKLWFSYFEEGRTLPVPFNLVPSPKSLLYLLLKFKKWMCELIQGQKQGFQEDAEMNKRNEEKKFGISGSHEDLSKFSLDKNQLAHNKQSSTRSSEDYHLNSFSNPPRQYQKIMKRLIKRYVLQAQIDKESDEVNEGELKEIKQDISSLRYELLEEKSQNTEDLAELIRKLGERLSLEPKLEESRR
# [10] = target: Short transient receptor potential channel 6 (Mus musculus) (UniProt Q61143); assay: activation of mouse TRPC6 channel, confirmation, selectivity assay for TRPC4 activator project, cell-based, HEK293, membrane potential dye, duplicate (AID 434950;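 active = membrane potential signal rise above negative control mean plus 3 SD in both duplicates, also active in the earlier TRPC4 screen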); conditions: HEK293 TRPC6, membrane potential fluorescence, at 10 µM; hits give high values
# [11] = target: Short transient receptor potential channel 6 (Mus musculus) (UniProt Q61143); assay: TRPC6 potentiation by TRPC4 potentiator hits, confirmation, selectivity assay for TRPC4 potentiator project, HEK293 cells, membrane potential dye, duplicate (AID 434952;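 active = compound raising the membrane signal above positive-control mean plus 3 SD in both repeats, and a primary screen hit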); conditions: HEK293 TRPC6, membrane potential dye fluorescence, at 10 µM, maximal acetylcholine added after compound; hits give high values
# [12] = target: Short transient receptor potential channel 4 (Mus musculus) (UniProt Q9QUQ5); assay: calcium flux activators in TRPC4/5HT1a cells, counter-screen for TRPC4 activator project, cell-based, second counter screen, HEK293 TRPC4/5HT1a, Fluo-4 (AID 434977); conditions: Fluo-4 calcium flux, at 10 µM; hits give high values
# [13] = calcium flux inhibitors in TRPC4/5HT1a cells, confirmation, counter-screen for TRPC4 inhibitor project, cell-based, second counter screen, HEK293 TRPC4/5HT1a, Fluo-4 (AID 434978;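 active = primary screen active whose calcium signal fell more than 3 SD beyond the full-serotonin control mean in both duplicate plates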;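 for outcome: serotonin given first at submaximal then at maximal dose after compound preincubation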); conditions: Fluo-4 calcium flux, at 10 µM, serotonin added to trigger calcium flux; hits give high values
# [14] = test system: TRPC4 (mouse), co-expressed with 5HT1a in HEK293; assay: calcium flux potentiators in TRPC4/5HT1a cells, confirmation, counter-screen for TRPC4 potentiator project, cell-based, second counter screen, HEK293 TRPC4/5HT1a, Fluo-4 (AID 434979;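 active = signal rise over 3 SD above mean of control wells given weak agonist, in both repeats and first screen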); conditions: Fluo-4 calcium flux, at 10 µM, serotonin added at its EC20 dose; hits give high values
# [15] = calcium flux activation in mu-opioid HEK293 cells, confirmation, counter-screen for TRPC4 activator project, cell-based, HEK293 mu-opioid receptor line (AID 449723;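 active = hit in primary screen, with calcium signal over 5 SD above buffer well mean in both duplicates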;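 note: counter screen cells carry the mu-opioid receptor alone and lack TRPC4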); conditions: Fluo-4 calcium fluorescence, at 10 µM; hits give high values
# [16] = calcium flux enhancement in mu-opioid HEK293 cells, confirmation, counter-screen for TRPC4 allosteric potentiator project, cell-based, HEK293 mu-opioid receptor line (AID 449724;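 active = calcium signal rise more than 3 SD above the low-dose agonist control mean, in both duplicate plates and the primary screen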); conditions: Fluo-4 calcium flux, at 10 µM, compound added before EC20 DAMGO stimulus; hits give high values
smiles,measurement,setting,value
CC12CN3CC(C)(CN(C1)C3c1ccc(Cl)cc1Cl)C2O (stereo not given),activation,[1],66% (active)
same,outcome,[2],inactive
same,outcome,[3],inactive
same,outcome,[4],inactive
same,outcome,[5],inactive
same,inhibition,[6],64% (active)
same,outcome,[7],inactive
same,outcome,[8],inactive
same,outcome,[9],inactive
same,outcome,[10],inactive
same,outcome,[11],inactive
same,outcome,[12],inactive
same,outcome,[13],inactive
same,outcome,[14],inactive
same,outcome,[15],inactive
same,outcome,[16],inactive
CCCCN=C(Nc1ccc(Cl)cc1)c1cccnc1,outcome,[1],inactive
same,outcome,[2],inactive
same,outcome,[3],inactive
same,outcome,[4],inactive
same,inhibition,[5],82% (active)
same,inhibition,[6],54% (active)
same,outcome,[7],inactive
same,outcome,[8],inactive
same,outcome,[9],inactive
same,outcome,[10],inactive
same,outcome,[11],inactive
same,outcome,[12],inactive
same,outcome,[13],inactive
same,outcome,[14],inactive
same,outcome,[15],inactive
same,outcome,[16],inactive
CC(C)Cc1cc(CN2CCCC(CO)(Cc3cccc(Cl)c3)C2)[nH]n1 (stereo not given),outcome,[1],inactive
same,outcome,[2],inactive
same,outcome,[3],inactive
same,outcome,[4],inactive
same,inhibition,[5],91% (active)
same,outcome,[6],inactive
same,outcome,[7],inactive
same,outcome,[8],inactive
same,outcome,[9],inactive
same,outcome,[10],inactive
same,outcome,[11],inactive
same,outcome,[12],inactive
same,inhibition,[13],42.2% (active)
same,outcome,[14],inactive
same,outcome,[15],inactive
same,outcome,[16],inactive
COCC(C)NC(C(=O)Nc1ccc(Cl)c([N+](=O)[O-])c1)c1ccccc1 (stereo not given),outcome,[1],inactive
same,outcome,[2],inactive
same,outcome,[3],inactive
same,outcome,[4],inactive
same,inhibition,[5],87% (active)
same,outcome,[6],inactive
same,outcome,[7],inactive
same,outcome,[8],inactive
same,outcome,[9],inactive
same,outcome,[10],inactive
same,outcome,[11],inactive
same,outcome,[12],inactive
same,outcome,[13],inactive
same,outcome,[14],inactive
same,outcome,[15],inactive
same,outcome,[16],inactive
Cc1cc(C)c(S(=O)(=O)c2ccccc2C)c(OCC(C)(C)C)n1,outcome,[1],inactive
same,outcome,[2],inactive
same,outcome,[3],inactive
same,outcome,[4],inactive
same,inhibition,[5],91% (active)
same,inhibition,[6],43% (active)
same,outcome,[7],inactive
same,outcome,[8],inactive
same,outcome,[9],inactive
same,outcome,[10],inactive
same,outcome,[11],inactive
same,outcome,[12],inactive
same,inhibition,[13],15.5% (active)
same,outcome,[14],inactive
same,outcome,[15],inactive
same,outcome,[16],inactive
O=C(c1cccc(C(F)(F)F)c1)C1CCCN(Cc2cccn2-c2ccccn2)C1 (stereo not given),outcome,[1],inactive
same,outcome,[2],inactive
same,outcome,[3],inactive
same,outcome,[4],inactive
same,inhibition,[5],72% (active)
same,outcome,[6],inactive
same,outcome,[7],inactive
same,outcome,[8],inactive
same,inhibition,[9],43% (active)
same,outcome,[10],inactive
same,outcome,[11],inactive
same,outcome,[12],inactive
same,inhibition,[13],29.2% (active)
same,outcome,[14],inactive
same,outcome,[15],inactive
same,outcome,[16],inactive
OCC1(Cc2ccccc2)CCN(Cc2ccc(C(F)(F)F)cc2)CC1,outcome,[1],inactive
same,outcome,[2],inactive
same,outcome,[3],inactive
same,outcome,[4],inactive
same,inhibition,[5],91% (active)
same,outcome,[6],inactive
same,outcome,[7],inactive
same,outcome,[8],inactive
same,outcome,[9],inactive
same,outcome,[10],inactive
same,outcome,[11],inactive
same,outcome,[12],inactive
same,inhibition,[13],23.3% (active)
same,outcome,[14],inactive
same,outcome,[15],inactive
same,outcome,[16],inactive
Cc1nc(N2CCN(c3ccccn3)CC2)c2c(C)c(C(=O)N3CCN(c4ccc(F)cc4)CC3)sc2n1,outcome,[1],inactive
same,outcome,[2],inactive
same,outcome,[3],inactive
same,outcome,[4],inactive
same,inhibition,[5],99% (active)
same,inhibition,[6],48% (active)
same,outcome,[7],inactive
same,outcome,[8],inactive
same,outcome,[9],inactive
same,outcome,[10],inactive
same,outcome,[11],inactive
same,outcome,[12],inactive
same,outcome,[13],inactive
same,outcome,[14],inactive
same,outcome,[15],inactive
same,outcome,[16],inactive
OCc1ccccc1CNCc1ccccc1,outcome,[1],inactive
same,outcome,[2],inactive
same,outcome,[3],inactive
same,outcome,[4],inactive
same,inhibition,[5],95% (active)
same,inhibition,[6],52% (active)
same,outcome,[7],inactive
same,outcome,[8],inactive
same,outcome,[9],inactive
same,outcome,[10],inactive
same,outcome,[11],inactive
same,outcome,[12],inactive
same,inhibition,[13],18.7% (active)
same,outcome,[14],inactive
same,outcome,[15],inactive
same,outcome,[16],inactive
Cc1cc(Cl)c2oc(C(=O)N(C)Cc3nccn3C)c(C)c2c1,outcome,[1],inactive
same,outcome,[2],inactive
same,outcome,[3],inactive
same,outcome,[4],inactive
same,inhibition,[5],84% (active)
same,outcome,[6],inactive
same,outcome,[7],inactive
same,outcome,[8],inactive
same,outcome,[9],inactive
same,outcome,[10],inactive
same,outcome,[11],inactive
same,outcome,[12],inactive
same,outcome,[13],inactive
same,outcome,[14],inactive
same,outcome,[15],inactive
same,outcome,[16],inactive
CC(NC(=O)c1ccco1)C(c1cccs1)N1CCN(c2ccccc2)CC1 (stereo not given),outcome,[1],inactive
same,outcome,[2],inactive
same,outcome,[3],inactive
same,outcome,[4],inactive
same,inhibition,[5],98% (active)
same,inhibition,[6],51% (active)
same,outcome,[7],inactive
same,outcome,[8],inactive
same,outcome,[9],inactive
same,outcome,[10],inactive
same,outcome,[11],inactive
same,outcome,[12],inactive
same,outcome,[13],inactive
same,outcome,[14],inactive
same,outcome,[15],inactive
same,outcome,[16],inactive
CSc1nsc(NC(=O)Cc2ccccc2)n1,outcome,[1],inactive
same,outcome,[2],inactive
same,outcome,[3],inactive
same,outcome,[4],inactive
same,inhibition,[5],93% (active)
same,outcome,[6],inactive
same,outcome,[7],inactive
same,outcome,[8],inactive
same,outcome,[9],inactive
same,outcome,[10],inactive
same,outcome,[11],inactive
same,outcome,[12],inactive
same,outcome,[13],inactive
same,outcome,[14],inactive
same,outcome,[15],inactive
same,outcome,[16],inactive
Cc1ccc(Nc2cc(C)nc3ccc(C)cc23)cc1,outcome,[1],inactive
same,outcome,[2],inactive
same,outcome,[3],inactive
same,outcome,[4],inactive
same,outcome,[5],inactive
same,outcome,[6],inactive
same,outcome,[7],inactive
same,outcome,[8],inactive
same,inhibition,[9],35% (active)
same,outcome,[10],inactive
same,outcome,[11],inactive
same,outcome,[12],inactive
same,inhibition,[13],25.7% (active)
same,outcome,[14],inactive
same,outcome,[15],inactive
same,outcome,[16],inactive
CCOc1ccccc1N(CC)C(=O)c1nn(C)c2c1CSc1ccccc1-2,outcome,[1],inactive
same,outcome,[2],inactive
same,outcome,[3],inactive
same,outcome,[4],inactive
same,inhibition,[5],95% (active)
same,inhibition,[6],40% (active)
same,outcome,[7],inactive
same,outcome,[8],inactive
same,outcome,[9],inactive
same,outcome,[10],inactive
same,outcome,[11],inactive
same,outcome,[12],inactive
same,inhibition,[13],18.7% (active)
same,outcome,[14],inactive
same,outcome,[15],inactive
same,outcome,[16],inactive
C=CCOc1ccc(C2CC(C)=NN2c2ccccc2)cc1 (stereo not given),outcome,[1],inactive
same,outcome,[2],inactive
same,outcome,[3],inactive
same,outcome,[4],inactive
same,inhibition,[5],84% (active)
same,inhibition,[6],44% (active)
same,outcome,[7],inactive
same,outcome,[8],inactive
same,outcome,[9],inactive
same,outcome,[10],inactive
same,outcome,[11],inactive
same,outcome,[12],inactive
same,inhibition,[13],32% (active)
same,outcome,[14],inactive
same,outcome,[15],inactive
same,outcome,[16],inactive

# — PubChem BioAssay
